# Measured values: PubChem BioAssay
# “And” between values parts separate entries of the source, which are not always exact repeats. Equal entries are not always repeated. The source made the active and inactive calls.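 How the source made its calls, unless noted: active means compounds whose cell count with miR-34 switched on is under 0.7 times the count with it off; inactive means the rest.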 Numbered stars: 1 amine (or outer) side, 2 acyl side, 3 side chain; on linkers, the order of the positions; unused ones are H or OH. Bridge positions count the residues as written; N and C are the ends. Square brackets hold non-standard residues; d marks the D form. Peptide text beside a SMILES is read from it. * marks the point of attachment. X4 = NC1=N[C@@H]([C@H](N[*:1])C(=O)[*:2])C[C@H](O)N1; ΔAla(Z-3-ureido) = NC(=O)N/C=C(\N)C(=O)O; β3hOrn = NCCC[C@H](N)CC(=O)*; Dap = NC[C@H](N)C(=O)O
# Key:
# [1] = liver-stage malaria parasite growth inhibition, primary screen, cell-based, HepG2, luciferase luminescence, HepG2 viability (AID 624349; in the data active means parasite load remaining mostly below about 12%, no sharp cut-off; inactive means mostly above about 10%;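 further: 100% = mean of DMSO negative control wells on the same plate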); details: P. berghei liver stage in HepG2, luciferase luminescence, concentration not given here; parasite load remaining: stronger effect = lower value; viability: measured here: HepG2 viability without parasites
# [2] = sensitizers of A549 cells to miR-34 induction, primary screen, imaging, A549 dox-inducible miR-34, nuclei and caspase counts (AID 1347080); details: A549 miR-34 inducible, Hoechst nuclei count, 48 h
# [3] = survival rescue of mitochondrial mutant cells in low glucose, primary screen, MELAS cybrids, Rieske KO mouse fibroblasts, CellTiter-Glo (AID 1508586;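 active means mean z-score across replicates of 1.96 or higher in either the MELAS or the Rieske mutant cell line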;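 further: z relative to plate mean and SD of compound and empty wells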)
# [4] = target: NAD(+) hydrolase SARM1 (Homo sapiens) (UniProt Q6SZW1); experiment: SARM1 TIR NADase inhibitors, cell lysate, NAD-Glo luminescence (AID 1508614;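 active means compound whose remaining NAD level is above about 45 nM, limit read from the data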); details: SAM-TIR HEK293T lysate NADase, at 1 µM, stronger effect = higher value
# [5] = viability rescue of complex I mutant cybrids, primary screen, cell-based, galactose medium, ATP luminescence (AID 1645843;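 active means z-score of at least 1.8 in each of two replicates, scored against plate mean and spread of sample wells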;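 further: positive z means more ATP and so rescue of galactose-driven cybrid death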); details: complex I mutant cybrid cells, 72 h, stronger effect = higher value
# [6] = stronger effect = lower value, cell number ratio, induced over uninduced
# [7] = measured here: relative caspase fold change +Dox/-Dox
# [8] = measured here: total cells with miR-34 induction, stronger effect = lower value
# [9] = measured here: total cells without miR-34 induction
# [10] = MELAS cybrid survival, CellTiter-Glo 48 h, stronger effect = higher value
# [11] = Rieske KO mouse fibroblast survival, CellTiter-Glo 72 h
# Chain of NAD(+) hydrolase SARM1 (Homo sapiens) (Q6SZW1 whole entry, looked up): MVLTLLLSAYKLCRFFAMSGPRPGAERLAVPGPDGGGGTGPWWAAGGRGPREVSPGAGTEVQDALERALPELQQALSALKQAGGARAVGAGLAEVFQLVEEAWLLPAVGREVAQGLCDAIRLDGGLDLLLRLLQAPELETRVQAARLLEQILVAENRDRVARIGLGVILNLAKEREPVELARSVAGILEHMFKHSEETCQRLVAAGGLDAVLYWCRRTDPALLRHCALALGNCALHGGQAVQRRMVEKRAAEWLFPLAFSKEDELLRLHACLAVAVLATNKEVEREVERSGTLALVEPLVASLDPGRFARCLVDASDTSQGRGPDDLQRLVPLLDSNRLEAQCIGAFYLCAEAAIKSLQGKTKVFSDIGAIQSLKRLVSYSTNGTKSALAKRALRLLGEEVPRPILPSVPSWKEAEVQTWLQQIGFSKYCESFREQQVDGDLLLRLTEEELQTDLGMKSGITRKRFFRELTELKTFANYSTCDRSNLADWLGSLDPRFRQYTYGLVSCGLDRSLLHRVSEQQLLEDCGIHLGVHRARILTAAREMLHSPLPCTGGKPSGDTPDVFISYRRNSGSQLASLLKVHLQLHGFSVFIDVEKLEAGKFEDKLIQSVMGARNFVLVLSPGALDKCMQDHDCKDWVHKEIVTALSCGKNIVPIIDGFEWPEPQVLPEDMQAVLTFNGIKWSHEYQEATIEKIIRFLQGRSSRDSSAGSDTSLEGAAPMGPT
Structure (SMILES),parasite load remaining [1],viability [1],"fold change [2, 6]","fold change [2, 7]","cell count [2, 8]","cell count [2, 9]","z-score [3, 10]","z-score [3, 11]",remaining NAD [4],z-score [5]
NCCC[C@H](N)CC(=O)N[C@H]1CNC(=O)[C@H]([C@H]2C[C@H](O)NC(N)=N2)NC(=O)/C(=C/NC(N)=O)NC(=O)[C@H](CO)NC(=O)[C@H](CO)NC1=O (β3hOrn-[Dap]SS[ΔAla(Z-3-ureido)][X4]; lactam 1-C),90.6% (inactive),75%,0.967 (inactive),0.791,9150,9470,-0.695 (inactive),-0.532,10 nM (inactive),–
OCCN1CC(O)C(O)C(O)C1CO (stereo not given),–,–,0.949 (inactive) and 0.938 (inactive),1.7 and 0.717,10100 and 10300,10600 and 11000,-0.386 (inactive),0.318,–,0.805 (inactive)
CCOc1nc2cccc(C(=O)OCc3oc(=O)oc3C)c2n1Cc1ccc(-c2ccccc2-c2noc(=O)[nH]2)cc1,–,–,0.946 (inactive),0.471,8160,8630,0.0175 (inactive),-0.018,10 nM (inactive),–
Cn1nc(NC(=O)Cn2cc(-c3nccc4occc34)cn2)c2ccccc21,–,–,0.83 (inactive),2.06,7280,8770,0.277 (inactive),-0.242,–,-0.345 (inactive)
